Assay outcomes as filed in PubChem BioAssay.
A selection: hits, their analogues and other compounds. The true share with any hit is near 12%.
AmpC detergent: blocks E. coli AmpC beta-lactamase in detergent assay | AmpC hydrolysis of nitrocefin, absorbance 480 nm, 0.01% Triton | Potency, µM (highest dose often 114 µM), without a hit: top-dose activity change, negative = inhibition, most hits filed as inhibitors | 0.041% of 370,000 active | AID 485294;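 note: 0% = no-compound wells and -100% = no-enzyme wells; nearly all actives have a fitted effect of over 25% in size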
Target sequence (P00811 whole entry, looked up): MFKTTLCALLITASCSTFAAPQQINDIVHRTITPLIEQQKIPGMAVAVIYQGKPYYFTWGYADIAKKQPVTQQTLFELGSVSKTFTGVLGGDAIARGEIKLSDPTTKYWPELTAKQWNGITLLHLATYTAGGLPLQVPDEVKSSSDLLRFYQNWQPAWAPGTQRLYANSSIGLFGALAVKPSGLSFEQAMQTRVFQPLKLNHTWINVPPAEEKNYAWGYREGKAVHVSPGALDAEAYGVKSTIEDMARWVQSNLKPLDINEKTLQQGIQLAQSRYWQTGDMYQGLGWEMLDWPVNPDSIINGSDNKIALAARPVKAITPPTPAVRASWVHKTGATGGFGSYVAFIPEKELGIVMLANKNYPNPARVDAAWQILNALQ
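AmpC (5.3 nM in the dispensed reagent) in 20 mM phosphate pH 7.0 with 0.01% (detergent screen) or 0.0001% Triton X-100 was preincubated with compounds for 15 min at room temperature. Nitrocefin was then added from an 800 uM solution, and hydrolysis was followed at 480 nm.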
Pf growth 96h: P. falciparum growth inhibition at 96 hour, primary screen for plastid delayed-death inhibitors; P. falciparum luciferase reporter growth, 96 h; Potency, µM (titrated, usually from 28.7 µM), for inactives: at the top dose activity change, negative = inhibition, usual class: inhibitors; 6.9% of 320,000 active; note: % is set by controls: 0 for no effect and ±100 for the full control effect
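Two parasite generations (96 h, 37 C, 5% CO2) of compound exposure in infected erythrocytes (0.05% parasitemia, 2% hematocrit). Luciferase-reporter P. falciparum; decreased luminescence indicates inhibited growth, aimed at apicoplast-acting delayed death.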
Sm TGR inh: blocks Schistosoma mansoni thioredoxin glutathione reductase; Q962Y6; purified TGR, DTNB reduction, TNB absorbance 405 nm; Potency, µM (highest dose often 114 µM), for the others: at the highest dose activity change, negative = inhibition, actives largely listed as inhibitors; 3% of 360,000 active; AID 485364; note: % is set by controls: 0 for no effect and ±100 for the full control effect; nearly all actives have a fitted effect of over 60% in size
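First, TGR (20 nM dispensed) and NADPH were mixed with compound. Second, a 15 min room-temperature incubation followed. Third, further NADPH and then DTNB were added to start the reaction. Finally, TNB absorbance was monitored kinetically.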
AmpC no deterg: inhibitors of E. coli AmpC beta-lactamase without detergent | AmpC nitrocefin hydrolysis, absorbance 480 nm, 0.0001% Triton | Potency, µM (titrated, usually from 57.1 µM), for inactives: at the top dose activity change, negative = inhibition, hits mostly inhibitors | 0.52% of 330,000 active;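 note: plate controls were no compound for no effect and no enzyme for full effect; nearly all actives have a fitted effect of over 20% in size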
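20 mM phosphate pH 7.0 + 0.01% (detergent screen) or 0.0001% Triton X-100; 5.3 nM AmpC reagent; cpd preinc 15 min RT; nitrocefin (800 uM stock) to start; A480 q20 s × 4 min; Activity was normalised to no-enzyme and no-compound control wells.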
Pf growth 48h: P. falciparum growth inhibition at 48 hours (one generation) | Potency, µM (doses to about 28.7 µM), inactives show top-dose activity change, negative = inhibition, usual class: inhibitors | AID 504832 | 5.9% of 310,000 active | P. falciparum luciferase growth in erythrocytes, 48 h; note: % is set by controls: 0 for no effect and ±100 for the full control effect
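Cell-based growth assay: transgenic P. falciparum expressing firefly luciferase, cultured in red cells within RPMI 1640 containing 0.5% w/v Albumax, 24 mM bicarbonate and gentamycin. A drop in luciferase activity indicates inhibition.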
SARS PLpro yeast: blocks SARS-CoV papain-like protease in a yeast assay. S. cerevisiae expressing SARS-CoV PLpro, growth rescue. 0.19% of 330,000 active. Potency, µM (highest dose often 32.9 µM), for inactives: at the highest dose activity, positive = growth rescue, actives largely listed as activators; calls by dose curve; note: 0% is about no effect; nearly all actives have a fitted effect of over 55% in size
* marks the source's active call; other numbers are inactive results; ? = inconclusive; . = not tested or not shown; ! = repeats disagree; [ ] = dose if it differs, or a comment. Unless noted, calls come from the whole dose curve; as a rule, active = well fitted curve in the direction sought with a large enough effect; inconclusive = small, poorly fitted or top-dose-only effect, or another doubt; inactive = no such curve, though single readings can be large; an effect the other way counts as inactive or inconclusive. Potency is the fitted concentration of half-maximal effect.

SMILES | AmpC detergent | Pf growth 96h | Sm TGR inh | AmpC no deterg | Pf growth 48h | SARS PLpro yeast
COc1ccccc1C(=O)N=Nc1c(O)[nH]c2ccc([N+](=O)[O-])cc12 | ? | ? | -8% | -34% | 10µM* | -1%
Cc1ccc(S(=O)(=O)c2c(N)n(CCC(C)C)c3nc4ccccc4nc23)cc1 | -19% | 13µM* | 1% | -18% | . | 1%
O=C(NC1CC(=O)N(c2ccc(Cl)cc2)C1)c1cccs1 (centres undefined) | 2% | . | 10% | . | . | .
CN(Cc1ccco1)S(=O)(=O)c1cc(F)ccc1CN1C(=O)c2cccnc2C1=O | -10% | -8% | 0% | 11% | 19% | -3%
Cc1c(NC(=O)C(C)Sc2nc3ccccc3c(=O)n2CCO)c(=O)n(-c2ccccc2)n1C (centres undefined) | -8% | 6% | 2% | -6% | 78% | -2%
Fc1cccc(Cl)c1-c1nnc2ccc(N3CCOCC3)nn12 | 3% | . | 4% | -5% | . | 0%
COc1ccc(OC)c(NC(=O)c2ccccc2NC(=O)c2ccco2)c1 | -2% | -6% | -1% | -2% | 3.3µM* | -2%
CCc1ccc(CNC(=O)c2sc3ncccc3c2-n2c(C)ccc2C)cc1 | -9% | . | -2% | . | . | .
COc1ccc(-c2nn(-c3ccccc3)cc2C(=O)Nc2ccc(C(=O)O)cc2)cc1 | 0% | ? | 2% | -20% | -15% | 4%
C#CCOCCOCCOCCNc1nc(N2CCN(C(=O)CCCCCCCCCCNC(=O)[C@@H](CCSC)n3cc(CCO)nn3)CC2)nc(N2CCN(C(=O)CCCCCCCCCCNC(=O)[C@H](CCC(=O)O)n3cc(CCCCCN)nn3)CC2)n1 | -3% | 10µM* | -1% | 211% | 5.2µM* | -1%
CCN(CC)c1nc2nonc2nc1N(CC)CC | -9% | 4.7µM* | 1% | -9% | -22% | 2%
CCn1cc(/C=N\NC(=O)c2cc(-c3ccccc3OC)nc3ccccc23)c(C)n1 | ? | 1.9µM* | -3% | 192% | 1.7µM* | 7%
CN(CC(=O)Nc1cccc(F)c1)C(=O)c1ccccc1CCc1ccccc1 | -14% | ? | 4% | -3% | 6.6µM* | -2%
Cc1ccc(S(=O)(=O)N(C)CC(O)Cn2c3ccccc3c3ccccc32)cc1 (centres undefined) | -9% | -25% | 7% | -37% | ? | -22%
c1ccc(Cn2nnnc2CN2CCN(c3ncccn3)CC2)cc1 | ? | 4.7µM* | -1% | -4% | -9% | 1%
CC1CCN(c2nc(Cl)nc(Nc3ccc([N+](=O)[O-])cc3)n2)CC1 | ? | 2% | 0% | 10µM* | -3% | -104%
Cc1cc(O)c(-c2cc(C(=O)Nc3cccnc3)[nH]n2)cc1C | 6% | 2.1µM* | 5% | -30% | 2.6µM* | -1%
CCc1cccc(N2C(=O)N(Cc3c(F)cccc3Cl)c3ccccc3S2(=O)=O)c1 | 2% | . | 0% | . | . | .
COc1ccc(OC)c(C(C)NC(=S)NC2CCCCC2)c1 (centres undefined) | -7% | ? | 0% | -22% | ? | 7%
COC(=O)C1=CN(Cc2ccc(OC)c(OC)c2)C=C(C(=O)OC)C1c1ccc(O)cc1 | -6% | 52% | 0% | 62% | ? | -7%
c1ccc(CCn2nnnc2C(c2cccnc2)N2CCN(c3nc4ccccc4s3)CC2)cc1 (centres undefined) | -10% | 7% | 0% | 132% | 13µM* | -31%
CCOc1ccc(N2CC(NC(=O)C3CCCCC3)CC2=O)cc1 (centres undefined) | -1% | . | 2% | . | . | .
COc1ccc(N(C(=O)c2ccc(OC)c(OC)c2)S(=O)(=O)c2ccc(Cl)cc2)cc1 | -3% | . | -11% | . | . | .
Cc1cc(C)c(O)c(-c2cc(C(=O)Nc3cccnc3)[nH]n2)c1 | 1% | 2.9µM* | 8% | 12% | 2.9µM* | 0%
COc1ccc(CC(=O)Nc2ccccc2NC(=O)Cc2ccc(OC)cc2)cc1 | -2% | 20% | 5% | -32% | 6.6µM* | 1%
